About 5,800 (2.1%) of roughly 270,000 compounds were called active. Not shown: some 16% with an inconclusive outcome. The calls are words filed in the database; no cut-off is given here. Many of the other results were omitted from the sample, so actives are more common in it than they were.

In this assay the target is Microtubule-associated protein tau (Homo sapiens) (UniProt P10636). The experiment in a line: qHTS for Inhibitors of Tau Fibril Formation, Thioflavin T Binding. [Related pubchem assays: 596 ].
Microtubule-associated protein tau (Homo sapiens), sequence (P10636 whole entry): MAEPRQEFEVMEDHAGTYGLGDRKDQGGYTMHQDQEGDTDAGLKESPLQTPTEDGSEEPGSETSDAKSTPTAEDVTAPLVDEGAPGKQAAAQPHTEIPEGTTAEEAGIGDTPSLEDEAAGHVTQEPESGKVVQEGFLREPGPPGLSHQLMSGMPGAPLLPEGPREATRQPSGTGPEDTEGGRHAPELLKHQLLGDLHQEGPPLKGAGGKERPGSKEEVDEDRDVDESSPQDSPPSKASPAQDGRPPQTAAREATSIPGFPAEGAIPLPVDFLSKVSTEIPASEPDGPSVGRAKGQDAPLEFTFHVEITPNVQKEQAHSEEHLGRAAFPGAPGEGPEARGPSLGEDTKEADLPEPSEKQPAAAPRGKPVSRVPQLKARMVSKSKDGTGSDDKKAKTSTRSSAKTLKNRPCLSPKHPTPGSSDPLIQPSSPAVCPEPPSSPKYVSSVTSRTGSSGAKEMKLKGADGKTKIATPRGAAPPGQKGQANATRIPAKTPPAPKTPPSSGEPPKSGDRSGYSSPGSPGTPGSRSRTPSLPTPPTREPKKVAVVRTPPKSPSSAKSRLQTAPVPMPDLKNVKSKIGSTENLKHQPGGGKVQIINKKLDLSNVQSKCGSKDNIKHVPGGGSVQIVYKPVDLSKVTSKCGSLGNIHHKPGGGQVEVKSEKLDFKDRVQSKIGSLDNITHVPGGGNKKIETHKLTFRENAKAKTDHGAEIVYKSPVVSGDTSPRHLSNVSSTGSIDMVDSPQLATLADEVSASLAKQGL
On to `Cl[Te]1(Cl)OCCO1`, for which the Potency is 5.62 µM (active).

For the origin of these results see ChEMBL document CHEMBL1201862, “PubChem BioAssay data set” (2004).
